Measurements taken from the supplement of paper PMC4466140.

Key:
Assay in all cases: SPOT peptide array binding signal intensity (averaged, normalized) (arbitrary units (background-subtracted, floor 0; scale differs between SH3 domains)); higher = stronger binding of the SH3 domain to the peptide
AgAbp1 = biological target: AgAbp1
Summary of the method: (§1)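 Binding signal is given in arbitrary units that differ between domains and is the normalized, background-subtracted spot intensity averaged across replicates. Each GST-SH3 fusion from one of four yeast species was made in E. coli BL21(DE3), purified on glutathione Sepharose and incubated at 10 μg/ml overnight at 4°C on cellulose-bound synthetic 15-mer peptides in which cysteines were replaced by serines. Detection used anti-GST antibody, an HRP anti-mouse secondary and luminol, followed by imaging and Genespotter quantification.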

AgBbc1 = biological target: AgBbc1
Summary of the method: as §1

AgBem1-D1 = biological target: AgBem1-D1
Summary of the method: as §1

AgBzz1-D1 = biological target: AgBzz1-D1
Summary of the method: as §1

AgBzz1-D2 = biological target: AgBzz1-D2
Summary of the method: as §1

AgCyk3 = biological target: AgCyk3
Summary of the method: as §1

AgFus1 = biological target: AgFus1
Summary of the method: as §1

AgHof1 = biological target: AgHof1
Summary of the method: as §1

AgHse1 = biological target: AgHse1
Summary of the method: as §1

AgLsb1 = biological target: AgLsb1
Summary of the method: as §1

AgLsb4 = biological target: AgLsb4
Summary of the method: as §1

AgMyo5 = biological target: AgMyo5
Summary of the method: as §1

AgNbp2 = biological target: AgNbp2
Summary of the method: as §1

AgRvs167 = biological target: AgRvs167
Summary of the method: as §1

AgSho1 = biological target: AgSho1
Summary of the method: as §1

AgSla1-D1-D2 = biological target: AgSla1-D1-D2
Summary of the method: as §1

AgSla1-D3 = biological target: AgSla1-D3
Summary of the method: as §1

CaAbp1-D1 = biological target: CaAbp1-D1
Summary of the method: as §1

CaAbp1-D2 = biological target: CaAbp1-D2
Summary of the method: as §1

CaBbc1 = biological target: CaBbc1
Summary of the method: as §1

CaBem1-D1 = biological target: CaBem1-D1
Summary of the method: as §1

CaBzz1-D1 = biological target: CaBzz1-D1
Summary of the method: as §1

CaBzz1-D2 = biological target: CaBzz1-D2
Summary of the method: as §1

CaCyk3 = biological target: CaCyk3
Summary of the method: as §1

CaFus1 = biological target: CaFus1
Summary of the method: as §1

CaHof1 = biological target: CaHof1
Summary of the method: as §1

CaHse1 = biological target: CaHse1
Summary of the method: as §1

CaLsb1 = biological target: CaLsb1
Summary of the method: as §1

CaLsb4 = biological target: CaLsb4
Summary of the method: as §1

CaMyo5 = biological target: CaMyo5
Summary of the method: as §1

CaNbp2 = biological target: CaNbp2
Summary of the method: as §1

CaRvs167 = biological target: CaRvs167
Summary of the method: as §1

CaRvs167-3 = biological target: CaRvs167-3
Summary of the method: as §1

CaSho1 = biological target: CaSho1
Summary of the method: as §1

CaSla1-D1-D2 = biological target: CaSla1-D1-D2
Summary of the method: as §1

CaSla1-D3 = biological target: CaSla1-D3
Summary of the method: as §1

ScAbp1 = biological target: ScAbp1
Summary of the method: as §1

ScBbc1 = biological target: ScBbc1
Summary of the method: as §1

ScBem1-D1 = biological target: ScBem1-D1
Summary of the method: as §1

ScBzz1-D1 = biological target: ScBzz1-D1
Summary of the method: as §1

ScBzz1-D2 = biological target: ScBzz1-D2
Summary of the method: as §1

ScCyk3 = biological target: ScCyk3
Summary of the method: as §1

ScFus1 = biological target: ScFus1
Summary of the method: as §1

ScHof1 = biological target: ScHof1
Summary of the method: as §1

ScHse1 = biological target: ScHse1
Summary of the method: as §1

ScLsb1 = biological target: ScLsb1
Summary of the method: as §1

ScLsb2 = biological target: ScLsb2
Summary of the method: as §1

ScLsb3 = biological target: ScLsb3
Summary of the method: as §1

ScLsb4 = biological target: ScLsb4
Summary of the method: as §1

ScMyo3 = biological target: ScMyo3
Summary of the method: as §1

ScMyo5 = biological target: ScMyo5
Summary of the method: as §1

ScNbp2 = biological target: ScNbp2
Summary of the method: as §1

ScPex13 = biological target: ScPex13
Summary of the method: as §1

ScRvs167 = biological target: ScRvs167
Summary of the method: as §1

ScSho1 = biological target: ScSho1
Summary of the method: as §1

ScSla1-D1-D2 = biological target: ScSla1-D1-D2
Summary of the method: as §1

ScSla1-D3 = biological target: ScSla1-D3
Summary of the method: as §1

SpAbp1-D1 = biological target: SpAbp1-D1
Summary of the method: as §1

SpBbc1 = biological target: SpBbc1
Summary of the method: as §1

SpBzz1-D1 = biological target: SpBzz1-D1
Summary of the method: as §1

SpBzz1-D2 = biological target: SpBzz1-D2
Summary of the method: as §1

SpCyk3 = biological target: SpCyk3
Summary of the method: as §1

SpHof1 = biological target: SpHof1
Summary of the method: as §1

SpHof1-2 = biological target: SpHof1-2
Summary of the method: as §1

SpHof1-3 = biological target: SpHof1-3
Summary of the method: as §1

SpHse1 = biological target: SpHse1
Summary of the method: as §1

SpLsb1 = biological target: SpLsb1
Summary of the method: as §1

SpLsb4 = biological target: SpLsb4
Summary of the method: as §1

SpMyo1 = biological target: SpMyo1
Summary of the method: as §1

SpNbp2 = biological target: SpNbp2
Summary of the method: as §1

SpPex13 = biological target: SpPex13
Summary of the method: as §1

SpRvs167 = biological target: SpRvs167
Summary of the method: as §1

SpSla1-D1-D2 = biological target: SpSla1-D1-D2
Summary of the method: as §1

SpSla1-D3 = biological target: SpSla1-D3
Summary of the method: as §1

Measured: SPOT peptide array binding signal intensity

DLPLPDLPPEPPTEL
9.5: CaSho1
2: AgBzz1-D2 | AgSla1-D1-D2 | ScBzz1-D1 | ScBzz1-D2 | ScCyk3
0.5: AgCyk3 | CaLsb1 | SpHof1-3
206: ScHof1
2.5: CaHof1 | CaRvs167-3
207: AgMyo5
3: SpHof1-2
1: CaHse1
54.5: AgHof1
2.75: ScBbc1
384: ScMyo3
0.333: CaRvs167
4: ScAbp1
10.5: AgHse1
646: ScMyo5
328: SpMyo1
0.75: CaMyo5
≤ 0: all other assays above

MFLISPPASPPPEFD
19: CaSho1
11.2: CaSla1-D3
180: CaMyo5
70: AgBem1-D1
388: AgMyo5
20: ScNbp2
33.5: SpBzz1-D1
4: AgFus1 | AgHof1
1: AgSla1-D3
8: CaHse1
735: ScMyo3
6: CaBbc1
1.5: AgCyk3 | AgSho1
31: CaNbp2
5.83: CaRvs167
5.5: ScAbp1
342: CaFus1
7: ScBzz1-D1 | ScFus1
3.75: CaRvs167-3
7.25: ScSla1-D3
2: AgNbp2 | CaCyk3 | ScBzz1-D2 | ScCyk3
650: ScMyo5
3: AgSla1-D1-D2
0.5: SpBbc1
not listed: SpBzz1-D2 | SpCyk3 | SpHof1 | SpHof1-2 | SpHof1-3 | SpHse1 | SpLsb1 | SpLsb4 | SpMyo1 | SpNbp2 | SpPex13 | SpRvs167 | SpSla1-D1-D2 | SpSla1-D3
≤ 0: all other assays above
